From the supplement of paper PMC4723716

Tested on: Plasmodium falciparum NF54 gametocytes
Experiment: viability index relative to DMSO control (fraction); higher = less gametocyte killing
Settings: 12.5 µM, incubation time: 72 h
Method in brief: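 The viability index was calculated as the gametocyte particle count over the plate mean of solvent-only wells. For this, P. falciparum NF54 gametocytes of every stage (I–V) were held with compound at 12.5 µM for 72 hr at 37°C under low oxygen in 384-well plates. MitoTracker Red CMXRos staining for 20 min was followed by transfer of 5 µl into 40 µl of 500 nM dye in serum-free medium, with three fields imaged after 30 min.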

[1] = gametocyte stage: Stage I viability index
[2] = gametocyte stage: Stage II viability index
[3] = gametocyte stage: Stage III viability index
[4] = gametocyte stage: Stage IV viability index
[5] = gametocyte stage: Stage V viability index

Compound | viability index [1] | viability index [2] | viability index [3] | viability index [4] | viability index [5]
CC(C)CNC(=O)c1c(N)n(CCc2ccccc2F)c2nc3ccccc3nc12 | 0.0398 | 0.139 | 0.662 | 0.687 | 0.769
O=C(NCc1ccco1)C1CCN(S(=O)(=O)c2ccc(Cl)cc2)CC1 | 0.568 | 0.802 | 1.03 | 0.942 | 1.23
COc1ccc(-c2cn3c(C(=O)Nc4ccccc4Cl)c(-c4ccccc4)c4c3n2CCCC4)cc1 | 0.673 | 0.531 | 0.719 | 0.794 | 0.779
COc1ccccc1CNC(=O)CCn1c(=O)[nH]c2ccsc2c1=O | 0.477 | 0.712 | 1 | 0.805 | 0.769
Cc1cc(C)c2c(c1)OCN(Cc1ccccc1Cl)C2 | 0.0442 | 0.13 | 0.569 | 0.663 | 0.615
Cc1[nH]c(-c2ccc(F)cc2)cc1C(=O)NC1CCN(Cc2ccccc2)CC1 | 0.131 | 0.502 | 0.744 | 0.881 | 1.09
COc1ccc(-c2nc(NC(=O)CS(=O)(=O)c3ccc(F)cc3)sc2C)cc1 | 0.307 | 0.564 | 1.11 | 0.888 | 0.978
CCOc1ccc(Nc2ccnc3cc(Cl)ccc23)cc1 | 0.0699 | 0.411 | 0.852 | 0.728 | 0.558
Cc1cc(NC(=O)c2cccc(C(F)(F)F)c2)n(-c2nc(-c3ccc4c(c3)OCO4)cs2)n1 | 1.26 | 0.943 | 1.1 | 0.951 | 0.956
Cc1cc(NC(=O)c2ccc(-c3ccccc3)cc2)no1 | 0.759 | 0.877 | 0.901 | 0.836 | 0.681
OC(CNC1CCCCC1)Cn1c2ccc(I)cc2c2cc(I)ccc21 (stereo not given) | 0.116 | 0.0916 | 0.122 | 0.168 | 0.13
CCn1nc(-c2ccc(C(=O)OC)cc2)nc2c(=O)n(C)c(=O)nc1-2 | 0.15 | 0.284 | 0.103 | 0.0365 | 0.044
CC1(c2ccccc2)Nc2ccccc2-c2nc3ccccc3n21 (stereo not given) | 0.183 | 0.109 | 0.298 | 0.498 | 0.0659
Cc1ccc(Nc2nc(-c3ccccn3)cs2)cc1 | 0.193 | 0.22 | 0.109 | 0.173 | 0.121
CCOc1ccc(C=Cc2nc(=O)c3ccccc3o2)cc1 | 0.549 | 0.836 | 0.85 | 0.805 | 0.67
COc1ccc(C(=O)Nc2ccc(Cl)cc2C(=O)Nc2ccncc2)cc1 | 0.0232 | 0.557 | 0.915 | 0.763 | 0.692
OC(CNC1CCCCC1)Cn1c2ccccc2c2ccccc21 (stereo not given) | 0.0354 | 0.0493 | 0.178 | 0.277 | 0.198
CCCCN(CCCC)S(=O)(=O)c1ccc(NC(=O)c2ccco2)cc1 | 0.943 | 0.963 | 0.951 | 0.842 | 0.831
CCOc1cc2c(cc1OCC)C(c1cc(C)c(O)c(C)c1)NCC2 (stereo not given) | 0.0111 | 0.123 | 0.642 | 0.851 | 0.78
CCOc1ccc(-c2nc(NC(=O)c3cccc(S(C)(=O)=O)c3)sc2C)cc1 | 0.956 | 0.686 | 1.1 | 0.857 | 0.857

Compound | viability index [1] | viability index [2] | viability index [3] | viability index [4] | viability index [5]
CCCCCC(=O)N1c2ccccc2N=C2CC(c3ccc(OC)c(OC)c3)CC(O)=C2C1c1ccc(C(F)(F)F)cc1 (stereo not given) | 0.0365 | 0.0251 | 0.0919 | 0.219 | 0.429
O=C(NC1CCCCC1)C(c1cccs1)N(CCc1ccccc1)C(=O)c1ccco1 (stereo not given) | 0.98 | 0.838 | 1 | 1.04 | 0.961
Cc1ccc(CSCc2ccc(C(=O)NC3CC3)o2)cc1 | 0.678 | 0.965 | 1.07 | 0.924 | 0.978
O=C(Nc1ccc(-c2nc3ccccc3[nH]2)cc1)c1ccc(Cl)c(Cl)c1 | 0.129 | 0.564 | 0.894 | 0.978 | 0.727
COc1ccc(C(O)(CCC(C)C)C(CN2CCOCC2)c2ccc(Cl)cc2)cc1 (stereo not given) | 1.2 | 0.843 | 1.12 | 1 | 0.922
COc1ccccc1C(=O)ON=C(N)Cc1cccc2ccccc12 | 0.0446 | 0.121 | 0.299 | 0.373 | 0.195
CC(C)(C)C(=O)Nc1ccc(C(=O)Nc2cccc(-c3nc4ccccc4[nH]3)c2)cc1 | 0.111 | 0.592 | 0.694 | 0.833 | 0.604
COc1ccccc1CNC(=O)CCn1c(=O)[nH]c2ccccc2c1=O | 0.867 | 0.898 | 0.912 | 0.951 | 0.912
FC(F)(F)c1cccc(CNC2CCN(CCc3ccccc3)CC2)c1 | 0.0431 | 0.464 | 0.856 | 0.83 | 0.802
Oc1ccc2ccccc2c1CNc1nc2ccccc2[nH]1 | 0.0376 | 0.182 | 0.512 | 0.462 | 0.273
CCCCCCC(O)(c1ccc(F)cc1)C(CN1CCOCC1)c1ccccc1 (stereo not given) | 0.871 | 0.694 | 0.879 | 0.93 | 0.831
CCOc1cc2c(cc1OCC)C(c1cc(Cl)c(O)c(OCC)c1)NCC2 (stereo not given) | 0.0402 | 0.163 | 0.539 | 0.829 | 0.922
Cc1ccc2nc(C)cc(Nc3cccc(C(F)(F)F)c3)c2c1 | 0.325 | 0.504 | 0.803 | 0.829 | 0.857
Cc1sc2ncnc(Sc3nc4ccccc4[nH]3)c2c1C | 0.0276 | 0.0135 | 0.0354 | 0.0821 | 0.0659
Brc1ccc(Nc2nc3ccccc3nc2Nc2ccc(Br)cc2)cc1 | 0.0192 | 0.00916 | 0.0204 | 0.0222 | 0.104
CN(C)CCCNc1c2ccccc2nc2ccccc12 | 0.0663 | 0.0164 | 0.0835 | 0.201 | 0.231
O=C(CCc1ccccc1)c1ccccc1OCC(O)CN1CCCCC1 (stereo not given) | 0.00787 | 0.0616 | 0.36 | 0.465 | 0.39
Oc1c(CN2CCN(c3ccccc3F)CC2)cc(Br)c2cccnc12 | 0.0376 | 0.0566 | 0.0353 | 0.0253 | 0.026
CCOc1ccc(CN2CCN(CC(O)COc3ccc(OCC(O)CN4CCN(Cc5ccc(OCC)cc5)CC4)cc3)CC2)cc1 (stereo not given) | 0.076 | 0.114 | 0.133 | 0.104 | 0.0519
O=C(CCl)NCCOc1ccc(Cl)cc1Cl | 0.732 | 0.629 | 0.813 | 0.769 | 0.675

Compound | viability index [1] | viability index [2] | viability index [3] | viability index [4] | viability index [5]
Nc1nc(Nc2cccc(F)c2)nc2ccccc12 | 0.0673 | 0.534 | 0.725 | 0.82 | 0.844
C=CCc1c(C)nc2ccccc2c1O | 0.92 | 0.671 | 0.798 | 0.793 | 1.05
CCCc1c(C)nc2ccccc2c1O | 0.634 | 0.705 | 0.844 | 0.72 | 1.02
CC(C)(C)c1ccc(C(=O)Nc2c3c(nn2-c2cccc(Cl)c2)CSC3)cc1 | 0.469 | 0.508 | 0.825 | 0.747 | 0.701
COc1ccc(-n2ccnc2SCC(=O)Nc2cc(C)ccc2C)c(OC)c1 | 1.07 | 0.949 | 0.975 | 0.939 | 0.989
O=C(Nc1nc(-c2ccccn2)cs1)c1ccccc1Br | 0.0807 | 0.13 | 0.147 | 0.158 | 0.0989
COc1ccc(-c2cc3c(SCC(=O)Nc4cc(C(F)(F)F)ccc4Cl)nccn3n2)cc1 | 1.04 | 0.886 | 1.06 | 0.924 | 1.05
O=C(Nc1ccc(N2CCN(Cc3ccccc3)CC2)cc1)c1cccs1 | 0.941 | 0.866 | 0.795 | 0.875 | 1.15
CCOc1ccc(-n2cc(-c3ccccc3)c3c(SCc4cc(C)ccc4C)ncnc32)cc1 | 1.12 | 0.908 | 0.934 | 1.03 | 1.03
CCOc1ccc(C2N(C)c3ccccc3N2C)cc1 | 0.996 | 1.03 | 1.08 | 0.985 | 0.901
COc1ccc(N2CCN(C(CNC(=O)CC(C)(C)C)c3ccc4c(c3)OCO4)CC2)cc1 (stereo not given) | 1.04 | 0.928 | 1.02 | 0.826 | 0.727
COc1ccc(C2NCCc3c2[nH]c2ccccc32)cc1CN1CCN(c2ccc(F)cc2)CC1 (stereo not given) | 0.0297 | 0.0183 | 0.0204 | 0.0222 | 0.0519
OC1=C2C(=Nc3ccccc3SC2c2ccc(Br)cc2)c2ccccc21 (stereo not given) | 0.755 | 0.751 | 1.04 | 0.801 | 0.857
O=C1c2ccccc2C2=Nc3ccccc3SC(c3cccc(F)c3)C12 (stereo not given) | 0.857 | 0.869 | 0.868 | 0.75 | 0.844
CCOC(=O)C1=C(c2ccccc2)N=c2sc(=Cc3cc(C)n(-c4ccc(F)cc4)c3C)c(=O)n2C1c1cccc(OC)c1OC (stereo not given) | 0.806 | 0.787 | 0.996 | 0.839 | 0.703
COc1cccc(NC(=O)Cn2c(C)c(C#N)c3ccccc32)c1 | 0.0586 | 0.129 | 0.252 | 0.605 | 0.363
O=C(NNc1cc(N2CCCC2)nc(N2CCCC2)n1)c1ccccc1 | 0 | 0.00749 | 0.275 | 0.516 | 0.377
CCCCc1c(C)nc2c(OC)cccc2c1O | 1.07 | 0.942 | 1.03 | 0.954 | 1.1
COc1cccc(NC(=O)[C@H](C(C)C)n2c(=O)[nH]c3ccccc3c2=O)c1 | 0.0552 | 0.0213 | 0.0736 | 0.286 | 0.341
O=C1c2ccc3c4c(ccc(c24)C(=O)N1CCCCO)C(=O)N(CCCCO)C3=O | 0.364 | 0.261 | 0.204 | 0.168 | 0.182
